GAA850 FXN act – increases GAA850 frataxin promoter reporter activity; activation, % at 6 µM; HEK293 lucGAA850 FXN promoter luciferase reporter, 24 h; percent of 10 µM SAHA response; actives 0.56% (n = 360,000);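 active = activation above the average of all compounds screened plus 3 SD, cutoff fixed separately per campaign, cut at about 7.5% in these data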
AHR activator – activates the human aryl hydrocarbon receptor; actives 2.5% (n = 320,000); P35869; activation, % at 5 µM; AHR-responsive luciferase reporter cells, luminescence; in the data active = activation above about 47%
HSP90 inh – blocks HSP90-mediated luciferase refolding in reticulocyte lysate; AID 1789; inhibition, % at 5.6 µM; actives 0.91% (n = 290,000); Rabbit reticulocyte lysate, luciferase refolding luminescence, 3 h;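 active = inhibition above the screen-wide mean plus 3 SD, computed separately per campaign, cut at about 16% in these data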;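 also: inhibitors lower the luminescence because luciferase stays unfolded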
HSF1 inhib – HSF1 inhibition | AID 2098 | NIH3T3-HGL HSE-luciferase, MG132-induced, luminescence 8 h; stronger effect = lower value | activity change, negative = inhibition, % at 7.5 µM (by protocol) | actives 0.77% (n = 300,000);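 active = more than half of replicate wells show activity change below -50%, luminescence cut by over half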;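 also: luciferase reports HSF-1 transcriptional activity via heat shock element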
HSF-1 act – increases HSF-1 driven luciferase reporter signal; NIH3T3-HGL HSF-1 luciferase reporter, MG132, 8 h; 100% = twice DMSO control signal; activation, % at 9 µM; actives 1.7% (n = 300,000); AID 504408;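 active = mean replicate activation of at least 50% with a set share of replicates each reaching 50%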
NR0B1 inh – inhibitors of human orphan nuclear receptor DAX1 (NR0B1). actives 0.99% (n = 340,000). inhibition, % at 6.75 µM. P51843. HEK293 Gal4-DAX1 luciferase reporter, luminescence;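 active = inhibition above the mean over all tested compounds plus 3 SD, cut at about 4.2% in these data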;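 also: inhibition shows as a rise in luminescence from relieved DAX1 repression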
GAA30 FXN cntr – activates GAA30 frataxin promoter, counter-screen for GAA850 activators; HEK293 lucGAA30 FXN promoter luciferase, 24 h; DMSO = 0%, 5 µM ipriflavone = 100%; actives 66% (n = 1,900); activation, % at 6 µM; shares compounds with GAA850 FXN act; AID 588350;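 active = mean activation above the mean of solvent-only control wells plus 3 SD, cut at about 22% in these data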;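 also: counterscreen of GAA850 promoter hits where activity marks nonselective or luminescence artifacts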
FXN GAA850 conf – confirmation of GAA850 frataxin (FXN) promoter activators; shares compounds with GAA850 FXN act; HEK293 lucGAA850 FXN promoter luciferase reporter, 24 h; 100% = activation by SAHA; activation, % at 6 µM; actives 86% (n = 1,900);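 active = mean activation above a set limit taken from the primary screen, cut at about 8% in these data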
Each line names hits and unclear results; the compound was inactive in the other large screens (follow-up assays come after a bar, where shown). Rows were chosen to be rich in hits. Some 5.9% of all compounds tested hit in one or more screens of this group.

C[C@@]12C(=O)N(CC3CCCO3)CC(=O)N1[C@H]1c3ccccc3OC[C@@H]1[C@@H]2c1ccccc1 (stereo not given in full)	GAA850 FXN act 12 (no result: HSP90 inh, HSF1 inhib, HSF-1 act) | GAA30 FXN cntr inactive | FXN GAA850 conf 14
CCCn1nnc(NC(=O)c2ccc(OC)cc2)n1	none
N#CC(=C1CCCC1)c1nc(-c2ccccc2)cs1	GAA850 FXN act 9.5, HSF-1 act 86, NR0B1 inh 5.2 | GAA30 FXN cntr 111 | FXN GAA850 conf 39
CC(C)OP(=O)(c1ccc(N(C)C)cc1)C(O)c1ccc(C(C)C)cc1 (stereo not given)	GAA850 FXN act 11 | GAA30 FXN cntr 29 | FXN GAA850 conf 13
CCc1[nH]nc(C(=O)NC2CCCc3c2cnn3-c2cc(C)cc(C)c2)c1C (stereo not given)	none
O=C(O)CCCCCn1c(SCC(=O)c2ccc(O)c(O)c2)nc2ccsc2c1=O	none
Oc1ccc(Nc2ccnc3cc(Cl)ccc23)cc1	GAA850 FXN act 10 | GAA30 FXN cntr 39 | FXN GAA850 conf 11
Cc1ccc(O)c(NC(=O)CCC2CCCCC2)c1	GAA850 FXN act 8.3, HSF-1 act 151 | GAA30 FXN cntr 91 | FXN GAA850 conf 35
O=C(Nc1cnn(C23CC4CC(CC(C4)C2)C3)c1)c1cnn2cccnc12	GAA850 FXN act 10.2 | GAA30 FXN cntr 107.2 | FXN GAA850 conf 42.2
Cc1c(Br)cnn1C(C)C(=O)N1CCN(c2ccccc2F)CC1 (stereo not given)	none (no result: HSP90 inh, HSF1 inhib, HSF-1 act)
Cc1cc(C(=O)CSc2nnc(C3CC3)n2C2CC2)c(C)n1C(C)C	none (no result: HSP90 inh, HSF1 inhib, HSF-1 act)
O=C(/C=C/C=C/c1ccccc1)c1ccco1	GAA850 FXN act 9.5, HSF-1 act inconclusive | GAA30 FXN cntr 106 | FXN GAA850 conf 44
CSc1ccc(CN2CCC(C)(Oc3ccc(-n4ccnc4)cc3)C2)cc1 (stereo not given)	none (no result: AHR activator, HSP90 inh, HSF1 inhib, HSF-1 act, NR0B1 inh)
CCOC(=O)c1oc2c(c1C)/C(=N/O)CCC2	GAA850 FXN act 8.0 | GAA30 FXN cntr 65 | FXN GAA850 conf 23
N=C1/C(=C/c2cccn2-c2ccc([N+](=O)[O-])cc2)C(=O)N=C2SC=CN12	none
O=C(Oc1c(-c2ccccc2)oc2ccccc2c1=O)c1ccccc1	GAA850 FXN act 13 | GAA30 FXN cntr 45 | FXN GAA850 conf 19
COc1ccccc1N(CC(=O)NCc1ccccc1)S(=O)(=O)c1cccs1	none (no result: AHR activator, HSP90 inh, HSF1 inhib, HSF-1 act)
Cc1c(C(=O)Nc2cccnc2Cl)oc2ccccc12	GAA850 FXN act 7.8 | GAA30 FXN cntr 128.4 | FXN GAA850 conf 42.0
Nc1nn(-c2ccccc2)c(N)c1N=Nc1ccccc1	none
CCC(C)(C)n1nnnc1C(c1ccc(C)cc1)N(Cc1ccco1)Cc1cccs1 (stereo not given)	GAA850 FXN act 8.3 | GAA30 FXN cntr inactive | FXN GAA850 conf 8.8
Nc1nc2sc3c(c2c(=O)s1)CCCC3	GAA850 FXN act 8.2 | GAA30 FXN cntr 70 | FXN GAA850 conf 28
O=C(CCn1cccn1)N1CCCC(N2CCN(c3cccc(C(F)(F)F)c3)CC2)C1 (stereo not given)	none
Oc1ccc(/C=N/Nc2ccnc3cc(Cl)ccc23)c(O)c1	GAA850 FXN act 12, HSF-1 act 100 | GAA30 FXN cntr 60 | FXN GAA850 conf 19
Cc1cccn2c(=O)c3cc(C(=O)NC4CCCCC4)c(=N)n(CCN4CCOCC4)c3nc12	none
Cc1ccc(C)c(NC(=O)C(OC(=O)c2ccc(CO)cc2)c2ccccc2)c1 (stereo not given)	none (no result: AHR activator, HSP90 inh, HSF1 inhib, HSF-1 act)
CC(=O)Oc1ccccc1C(=O)C=Cc1cccc([N+](=O)[O-])c1	GAA850 FXN act 17 (no result: AHR activator, HSP90 inh, HSF1 inhib, HSF-1 act) | GAA30 FXN cntr inactive | FXN GAA850 conf 22
CCOC(=O)c1cc2nc(OCC)nc(OCC)c2[nH]1	none (no result: AHR activator, HSP90 inh, HSF1 inhib, HSF-1 act)
COc1cc(/C=C/c2ccc3cccc(O)c3n2)cc(Cl)c1OC	GAA850 FXN act 13, HSF-1 act 72 | GAA30 FXN cntr inactive | FXN GAA850 conf inactive
CC(=O)c1ccc(NC(=O)CSc2nc(N)c3cc4c(nc3n2)CCCC4)cc1	GAA850 FXN act 7.7 | GAA30 FXN cntr 101 | FXN GAA850 conf 27
COc1cc(C=CC(=O)N2CCN(CC(=O)N3CCCC3)CC2)cc(OC)c1OC	none (no result: AHR activator, HSP90 inh, HSF1 inhib, HSF-1 act)

Screens as filed in PubChem.
